Experimental data reported in ChEMBL document CHEMBL3988442, “University of Dundee, Small-Polar-MMV Screening Library” (2021).
For some of these results: Results with a measured potency or affinity are listed apart.

Legend:
Set-up in all cases: scale not given: direction of the effect not stated beside the values
[1] = molecular target: Protein translocase subunit SecA (Escherichia coli (strain K12)) (UniProt P10408); assay: Assay to Identify E. coli SecA ATPase Inhibitors; format: functional; details: 30 µM
Chain of Protein translocase subunit SecA (Escherichia coli (strain K12)) (P10408 whole entry): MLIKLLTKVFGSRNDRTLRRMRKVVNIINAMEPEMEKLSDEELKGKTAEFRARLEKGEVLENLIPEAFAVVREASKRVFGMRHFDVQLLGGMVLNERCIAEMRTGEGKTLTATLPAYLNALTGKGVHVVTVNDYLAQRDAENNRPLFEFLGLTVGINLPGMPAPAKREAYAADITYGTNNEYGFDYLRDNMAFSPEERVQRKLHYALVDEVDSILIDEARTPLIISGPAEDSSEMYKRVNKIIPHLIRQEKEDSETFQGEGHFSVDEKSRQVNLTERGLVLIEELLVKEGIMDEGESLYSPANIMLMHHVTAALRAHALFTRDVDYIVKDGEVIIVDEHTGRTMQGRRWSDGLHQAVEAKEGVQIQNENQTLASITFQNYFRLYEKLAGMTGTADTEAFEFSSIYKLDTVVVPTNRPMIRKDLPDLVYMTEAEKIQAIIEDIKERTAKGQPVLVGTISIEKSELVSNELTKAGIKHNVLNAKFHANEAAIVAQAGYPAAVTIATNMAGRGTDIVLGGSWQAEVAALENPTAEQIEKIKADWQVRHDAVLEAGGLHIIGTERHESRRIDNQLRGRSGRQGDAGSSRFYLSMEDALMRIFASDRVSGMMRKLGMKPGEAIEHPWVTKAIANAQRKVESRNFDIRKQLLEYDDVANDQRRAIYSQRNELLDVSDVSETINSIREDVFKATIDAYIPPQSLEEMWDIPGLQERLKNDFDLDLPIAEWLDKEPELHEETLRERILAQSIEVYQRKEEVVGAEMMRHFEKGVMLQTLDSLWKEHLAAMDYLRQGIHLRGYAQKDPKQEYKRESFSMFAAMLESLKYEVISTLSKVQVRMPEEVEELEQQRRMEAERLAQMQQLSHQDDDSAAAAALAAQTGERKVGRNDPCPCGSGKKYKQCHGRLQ

[2] = molecular target: T1, Ubiquitin-activating enzyme e1, putative (Leishmania donovani (strain BPK282A1)) (UniProt E9BSI1); assay: Leishmania donovani Ubiquitin Activating Enzyme (LdE1); format: functional; details: 30 µM
T1 sequence (whole entry): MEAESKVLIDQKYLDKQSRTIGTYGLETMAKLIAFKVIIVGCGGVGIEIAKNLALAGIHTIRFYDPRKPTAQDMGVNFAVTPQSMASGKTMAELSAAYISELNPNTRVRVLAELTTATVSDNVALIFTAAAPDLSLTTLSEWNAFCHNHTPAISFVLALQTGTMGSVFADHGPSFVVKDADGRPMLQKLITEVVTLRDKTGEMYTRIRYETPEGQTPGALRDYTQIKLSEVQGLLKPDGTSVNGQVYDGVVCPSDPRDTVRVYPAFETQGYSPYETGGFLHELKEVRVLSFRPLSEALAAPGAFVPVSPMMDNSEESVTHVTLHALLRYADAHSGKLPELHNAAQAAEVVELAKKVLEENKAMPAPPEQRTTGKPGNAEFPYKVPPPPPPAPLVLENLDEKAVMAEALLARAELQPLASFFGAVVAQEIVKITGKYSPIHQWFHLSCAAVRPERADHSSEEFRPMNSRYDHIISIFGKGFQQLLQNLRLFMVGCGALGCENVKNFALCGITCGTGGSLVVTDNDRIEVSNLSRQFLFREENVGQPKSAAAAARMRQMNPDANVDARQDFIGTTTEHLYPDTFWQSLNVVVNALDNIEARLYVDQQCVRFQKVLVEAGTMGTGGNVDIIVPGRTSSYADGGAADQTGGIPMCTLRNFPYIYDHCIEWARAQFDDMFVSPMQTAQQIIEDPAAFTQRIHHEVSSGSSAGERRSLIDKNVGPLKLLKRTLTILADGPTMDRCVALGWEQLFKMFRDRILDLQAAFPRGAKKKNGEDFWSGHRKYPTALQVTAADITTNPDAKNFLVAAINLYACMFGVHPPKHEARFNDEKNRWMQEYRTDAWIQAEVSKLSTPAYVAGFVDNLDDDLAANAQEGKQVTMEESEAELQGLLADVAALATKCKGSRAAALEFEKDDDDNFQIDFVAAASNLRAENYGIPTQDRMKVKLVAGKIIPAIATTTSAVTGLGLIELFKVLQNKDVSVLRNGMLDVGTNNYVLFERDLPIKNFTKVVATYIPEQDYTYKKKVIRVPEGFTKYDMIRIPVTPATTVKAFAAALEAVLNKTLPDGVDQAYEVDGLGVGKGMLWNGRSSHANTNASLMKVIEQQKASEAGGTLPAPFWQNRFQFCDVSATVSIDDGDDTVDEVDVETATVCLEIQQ

[3] = molecular target: Sialic acid-binding Ig-like lectin 9 (Homo sapiens) (UniProt Q9Y336); assay: Hs-Siglec9 ALPHAscreen SOP 20170721; details: 10 µM
Chain of Sialic acid-binding Ig-like lectin 9 (Homo sapiens) (Q9Y336 whole entry): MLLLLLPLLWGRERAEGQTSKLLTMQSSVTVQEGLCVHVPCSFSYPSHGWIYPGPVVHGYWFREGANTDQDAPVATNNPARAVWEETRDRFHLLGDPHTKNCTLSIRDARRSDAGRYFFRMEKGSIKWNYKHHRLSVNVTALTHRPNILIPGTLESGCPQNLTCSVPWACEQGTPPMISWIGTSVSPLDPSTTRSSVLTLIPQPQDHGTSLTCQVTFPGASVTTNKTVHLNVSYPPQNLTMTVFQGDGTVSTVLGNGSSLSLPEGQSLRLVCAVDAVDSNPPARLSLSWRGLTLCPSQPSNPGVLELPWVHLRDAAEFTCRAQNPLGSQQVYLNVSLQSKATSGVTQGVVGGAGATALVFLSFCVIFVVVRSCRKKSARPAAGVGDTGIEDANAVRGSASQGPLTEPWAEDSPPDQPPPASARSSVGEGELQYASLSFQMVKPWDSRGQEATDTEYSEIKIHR

Trypanosoma cruzi = assay: Trypanosoma cruzi phosphomannomutase and mannose-1-phosphate guanylyltransferase assay; format: functional; details: 10 µM
[4] = molecular target: T2, Arginase-2, mitochondrial (Homo sapiens) (UniProt P78540); assay: in vitro enzyme assay to detect the production of urea directly proportional to the activity of Arginase II; format: functional; details: 33.3 µM; note: in the data most compounds retested in dose-response had high values
T2 sequence (whole entry): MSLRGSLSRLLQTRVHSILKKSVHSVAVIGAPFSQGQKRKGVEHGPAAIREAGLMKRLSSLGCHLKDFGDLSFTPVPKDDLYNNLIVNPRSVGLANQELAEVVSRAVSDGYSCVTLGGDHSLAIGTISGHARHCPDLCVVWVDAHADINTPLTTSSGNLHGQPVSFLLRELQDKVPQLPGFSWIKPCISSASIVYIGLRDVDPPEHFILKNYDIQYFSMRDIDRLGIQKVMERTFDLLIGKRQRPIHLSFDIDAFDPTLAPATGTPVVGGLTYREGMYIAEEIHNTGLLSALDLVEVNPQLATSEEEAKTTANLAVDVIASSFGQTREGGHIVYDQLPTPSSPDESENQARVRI

[5] = molecular target: T3, Proteasome subunit beta (Trypanosoma cruzi) (UniProt O96673); assay: Trypanosoma cruzi proteasome chymotrypsin-like activity (TcProtChymo) assay.; note: in the data most compounds retested in dose-response had high values; format: functional; details: 9.37 µM
T3 sequence (whole entry): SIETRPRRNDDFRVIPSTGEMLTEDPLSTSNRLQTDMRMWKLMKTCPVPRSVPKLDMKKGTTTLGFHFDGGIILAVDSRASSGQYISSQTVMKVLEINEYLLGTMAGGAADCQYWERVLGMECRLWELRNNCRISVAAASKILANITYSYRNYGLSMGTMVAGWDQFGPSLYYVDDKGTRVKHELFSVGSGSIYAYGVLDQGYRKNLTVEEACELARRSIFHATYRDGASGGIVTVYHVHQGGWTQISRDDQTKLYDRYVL

Homo sapiens = species: Homo sapiens; assay: To identify inhibition of the IFN signalling (Jak-Stat) pathway via expression of an eGFP reporter gene under the control of an IFN-stimulated response element (ISRE) containing MxA promoter.; format: functional; details: 30 µM
[6] = molecular target: T4, Tyrosyl-tRNA synthetase, putative (Trypanosoma cruzi (strain CL Brener)) (UniProt Q4DSP6); assay: Trypanosoma cruzi tyrosyl tRNA synthetase (TcYRS) _High Tyrosine SOP; format: functional; details: 30 µM; note: in the data most compounds retested in dose-response had high values
T4 sequence (whole entry): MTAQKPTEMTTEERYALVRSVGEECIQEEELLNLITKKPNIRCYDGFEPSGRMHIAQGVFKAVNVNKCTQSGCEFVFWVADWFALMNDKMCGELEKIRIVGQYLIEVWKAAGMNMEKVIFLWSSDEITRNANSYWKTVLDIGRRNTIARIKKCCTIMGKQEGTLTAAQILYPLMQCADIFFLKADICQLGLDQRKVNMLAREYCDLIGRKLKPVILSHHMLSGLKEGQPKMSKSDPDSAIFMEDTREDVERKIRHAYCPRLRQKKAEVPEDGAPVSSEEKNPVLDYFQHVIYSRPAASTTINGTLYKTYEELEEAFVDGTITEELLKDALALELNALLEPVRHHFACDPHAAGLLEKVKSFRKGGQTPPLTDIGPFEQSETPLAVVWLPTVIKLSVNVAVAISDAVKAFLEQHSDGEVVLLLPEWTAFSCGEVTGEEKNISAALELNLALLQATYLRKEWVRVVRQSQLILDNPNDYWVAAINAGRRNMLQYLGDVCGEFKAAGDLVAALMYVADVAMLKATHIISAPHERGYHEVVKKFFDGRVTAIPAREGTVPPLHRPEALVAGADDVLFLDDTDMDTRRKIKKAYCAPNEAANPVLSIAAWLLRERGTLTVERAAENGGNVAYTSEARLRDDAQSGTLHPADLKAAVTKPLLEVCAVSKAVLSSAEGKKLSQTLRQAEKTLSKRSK

[7] = molecular target: T4, Tyrosyl-tRNA synthetase, putative (Trypanosoma cruzi (strain CL Brener)); assay: Trypanosoma cruzi tyrosyl tRNA synthetase (TcYRS) SOP; format: functional; details: 30 µM
[8] = molecular target: Chromo domain-containing protein 1 (Saccharomyces cerevisiae (strain ATCC 204508 / S288c) (Baker's yeast)) (UniProt P32657); assay: ScCHD-1 Enzyme Inhibition Assay; format: functional; details: 30 µM; note: in the data most compounds retested in dose-response had high values
Chain of Chromo domain-containing protein 1 (Saccharomyces cerevisiae (strain ATCC 204508 / S288c) (Baker's yeast)) (P32657 whole entry, the tested form may be a part): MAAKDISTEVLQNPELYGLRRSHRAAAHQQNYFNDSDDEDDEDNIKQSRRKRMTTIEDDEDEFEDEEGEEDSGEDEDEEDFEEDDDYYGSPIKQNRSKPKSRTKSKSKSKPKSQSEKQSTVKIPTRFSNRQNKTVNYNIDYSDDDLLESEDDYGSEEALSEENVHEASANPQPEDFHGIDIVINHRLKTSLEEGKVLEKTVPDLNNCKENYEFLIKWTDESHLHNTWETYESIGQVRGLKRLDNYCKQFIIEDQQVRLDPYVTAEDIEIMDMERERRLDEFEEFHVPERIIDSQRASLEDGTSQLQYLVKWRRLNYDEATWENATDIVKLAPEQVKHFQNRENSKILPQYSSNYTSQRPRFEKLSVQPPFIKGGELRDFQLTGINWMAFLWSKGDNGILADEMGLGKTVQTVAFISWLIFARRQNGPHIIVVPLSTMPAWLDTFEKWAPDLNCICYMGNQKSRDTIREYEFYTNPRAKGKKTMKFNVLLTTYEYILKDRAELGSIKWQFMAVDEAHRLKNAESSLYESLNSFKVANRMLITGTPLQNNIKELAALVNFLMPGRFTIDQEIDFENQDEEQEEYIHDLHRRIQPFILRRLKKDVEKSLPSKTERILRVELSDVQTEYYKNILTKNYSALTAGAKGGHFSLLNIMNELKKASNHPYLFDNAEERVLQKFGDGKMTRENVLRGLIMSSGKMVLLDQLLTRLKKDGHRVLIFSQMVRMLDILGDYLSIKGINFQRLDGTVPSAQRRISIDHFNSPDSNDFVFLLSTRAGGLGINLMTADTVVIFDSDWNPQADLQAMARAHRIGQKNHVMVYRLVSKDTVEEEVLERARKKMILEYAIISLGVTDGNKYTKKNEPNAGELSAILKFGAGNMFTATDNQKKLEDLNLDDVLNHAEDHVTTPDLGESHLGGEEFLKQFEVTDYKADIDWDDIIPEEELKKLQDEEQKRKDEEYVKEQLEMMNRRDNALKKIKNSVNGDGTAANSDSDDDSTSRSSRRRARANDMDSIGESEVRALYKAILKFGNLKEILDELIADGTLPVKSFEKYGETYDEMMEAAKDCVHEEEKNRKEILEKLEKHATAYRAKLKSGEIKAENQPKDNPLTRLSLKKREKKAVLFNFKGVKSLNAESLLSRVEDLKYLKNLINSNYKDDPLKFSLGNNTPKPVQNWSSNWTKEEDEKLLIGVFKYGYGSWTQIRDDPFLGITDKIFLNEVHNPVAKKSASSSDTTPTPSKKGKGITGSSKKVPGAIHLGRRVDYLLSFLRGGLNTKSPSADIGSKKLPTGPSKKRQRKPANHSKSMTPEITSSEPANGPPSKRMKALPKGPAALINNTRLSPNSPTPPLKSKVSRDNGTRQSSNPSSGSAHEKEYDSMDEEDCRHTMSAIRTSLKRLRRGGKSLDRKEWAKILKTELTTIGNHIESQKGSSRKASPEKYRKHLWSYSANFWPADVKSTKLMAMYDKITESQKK

## Fc1cnc(N2CCOCC3(CCCN(c4nncs4)C3)C2)nc1 (stereo not given)
[1]
  Percent Effect: -8.43%
[2]
  Percent Effect: 6.49%
[3]
  Percent Effect: -1.88%
Trypanosoma cruzi
  Percent Effect: -2.63%
[4]
  Percent Effect: -5.26%
[5]
  Percent Effect: 10.5%
Homo sapiens
  Percent Effect: -23.8%
[6]
  Percent Effect: 1.58%
[7]
  Percent Effect: 7.69%
[8]
  Percent Effect: 0.128%

## O=C(c1ccnnc1)N1CCC2(CC1)CC(N1CCOCC1)C2
[1]
  Percent Effect: 0.141%
[2]
  Percent Effect: 14.3%
[3]
  Percent Effect: -2.15%
Trypanosoma cruzi
  Percent Effect: -2.25%
[4]
  Percent Effect: 5.48%
[5]
  Percent Effect: 13.8%
Homo sapiens
  Percent Effect: 22.2%
[6]
  Percent Effect: 4.83%
[7]
  Percent Effect: 2.5%
[8]
  Percent Effect: -8.83%

## Cn1ccc(CN2CCC(NC(=O)NC3CCCCC3)CC2)cc1=O
[1]
  Percent Effect: -2.35%
[2]
  Percent Effect: 10.3%
[3]
  Percent Effect: 10.4%
Trypanosoma cruzi
  Percent Effect: -2.16%
[4]
  Percent Effect: 6.15%
[5]
  Percent Effect: -1.28%
Homo sapiens
  Percent Effect: 27.9%
[6]
  Percent Effect: 4.31%
[7]
  Percent Effect: 10.8%
[8]
  Percent Effect: -1.97%

## CCc1ncc(C(=O)N2CCOCC2c2c(C)n[nH]c2C)s1 (stereo not given)
[1]
  Percent Effect: -0.434%
[2]
  Percent Effect: 10.3%
[3]
  Percent Effect: -1.82%
Trypanosoma cruzi
  Percent Effect: 7.23%
[4]
  Percent Effect: 0.41%
[5]
  Percent Effect: 1.11%
Homo sapiens
  Percent Effect: -6.48%
[6]
  Percent Effect: -0.478%
[7]
  Percent Effect: 8.43%
[8]
  Percent Effect: -1.09%
